High-throughput results: PubChem BioAssay, National Center for Advancing Translational Sciences (NCATS)
LmPK inhibitor = qHTS Assay for Inhibitors of Leishmania Mexicana Pyruvate Kinase (LmPK); Potency, µM (series often up to 57.5 µM), hits mostly inhibitors; Q27686; 0.37% of 290,000 active; purified LmPK, Kinase-Glo ATP luminescence, 1 h
Target sequence (Q27686 whole entry, looked up): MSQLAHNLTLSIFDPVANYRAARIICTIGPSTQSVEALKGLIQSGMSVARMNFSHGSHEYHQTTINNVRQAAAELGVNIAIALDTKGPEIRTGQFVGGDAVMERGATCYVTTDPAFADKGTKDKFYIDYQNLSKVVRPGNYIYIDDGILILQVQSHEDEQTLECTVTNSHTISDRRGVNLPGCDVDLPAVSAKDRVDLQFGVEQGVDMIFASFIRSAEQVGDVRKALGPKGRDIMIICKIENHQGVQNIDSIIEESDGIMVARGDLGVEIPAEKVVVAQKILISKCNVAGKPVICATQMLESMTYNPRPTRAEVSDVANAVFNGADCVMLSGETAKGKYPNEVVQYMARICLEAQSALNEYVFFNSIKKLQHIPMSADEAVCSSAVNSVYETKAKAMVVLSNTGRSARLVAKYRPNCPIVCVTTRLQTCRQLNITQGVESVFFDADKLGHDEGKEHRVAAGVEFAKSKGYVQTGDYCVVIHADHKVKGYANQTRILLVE
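Kinase-Glo luminescence read after 1 h RT reaction of 0.1 nM LmPK with 0.5 mM PEP and 0.1 mM ADP. Activity scaled between uninhibited and enzyme-free controls.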
Shiga inhibitor = A qHTS for Small Molecule Inhibitors of Shiga Toxin | Vero cells, Shiga toxin protein synthesis inhibition reporter | inhibition, % at 38.7 µM | 9.2% of 290,000 active; in the data active means inhibition mostly above about 28%, no sharp cut-off; inactive means mostly below about 43%
CHX counter = Cycloheximide Counterscreen for Small Molecule Inhibitors of Shiga Toxin; cell reporter, cycloheximide protein synthesis inhibition counterscreen; max response, %; 12% of 300,000 active; in the data active means max response mostly above about 13%, no sharp cut-off; inactive means mostly below about 14%; further: read at 38.3 µM for the half of the compounds with a filed dose
RE007 growth inh = qHTS Assay for Inhibitors of the HIV-1 protein Vpr. S. pombe RE007 Vpr strain, BacTiter-Glo ATP luminescence, 24 h. Potency, µM (doses to about 92.2 µM), usual class: inhibitors. 0.21% of 360,000 active. AID 651644, 2012; active means well fitted falling curve with a large enough effect; inconclusive means small, poorly fitted or top-dose-only effect; inactive means no such curve, though single readings can be large or run the other way; further: nearly all actives have a fitted effect of over 50% in size
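Fission yeast strain RE007, carrying one chromosomally integrated HIV-1 vpr copy, was seeded at OD 0.01 in PMG+AL medium with 23 nL pinned compound. After 24 h at 30 °C and 99% humidity, viability was read by BacTiter-Glo luminescence.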
Giardia FBPA inh = qHTS Assay for Inhibitors of Fructose-1,6-bisphosphate Aldolase from Giardia Lamblia; A8B2U2; purified Giardia FBPA; Potency, µM (series often up to 59.6 µM), actives largely listed as inhibitors; 0.71% of 290,000 active; AID 2451, 2010; further: nearly all actives have a fitted effect of over 55% in size
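40 nM FBPA preincubated 10 min at RT with compound (up to 57.5 uM final), then substrate plus GAPDH/TPI/NAD/arsenate coupling and diaphorase/resazurin added. Fluorescence read after 20 min at RT, 525/598 nm.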
Tb PYK inh = qHTS of Trypanosoma Brucei Inhibitors; 0.12% of 410,000 active; Potency, µM (titrated, usually from 76.8 µM), hits mostly inhibitors; pyruvate kinase (Trypanosoma brucei), Q57TT1; TbPYK enzyme, Kinase-Glo Plus ATP luminescence, 45 min; further: nearly all actives have a fitted effect of over 50% in size
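Luminescent Kinase-Glo Plus end-point after 45 min room-temperature reaction of T. brucei pyruvate kinase started with 130 uM ADP (final). Buffer TEA 50 mM pH 7.2 with KCl, MgCl2, BSA, Tween-20; titration-based qHTS with fitted concentration-effect curves.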
Large screens that a line does not name were inactive. Shown is part of a subset that was picked to be rich in hits. Unless noted, the call rests on the fitted dose curve; in most records, active means well fitted curve in the direction sought with a large enough effect; inconclusive means small, poorly fitted or top-dose-only effect, or another doubt; inactive means no such curve, though single readings can be large; an effect the other way counts as inactive or inconclusive.

CCCCCS(=O)(=O)CCCCCCCCCCn1c(-c2ccc(O)cc2)c(C)c2cc(O)ccc21	none (no result: LmPK inhibitor, Shiga inhibitor, CHX counter, RE007 growth inh, Tb PYK inh)
COc1ccccc1CNC(=O)c1cc(S(=O)(=O)N2CCCCCC2)cn1C	none (no result: LmPK inhibitor, Shiga inhibitor, CHX counter, RE007 growth inh, Giardia FBPA inh)
CCOc1ccc(CN(C)CC(=O)Nc2ccc3c(c2)CCC3)cc1OC	none
CC(C)(C)C(=O)Nc1c(C(=O)N2CCN(c3ccc(F)cc3)CC2)oc2ccccc12	none (no result: LmPK inhibitor, Shiga inhibitor, CHX counter, RE007 growth inh, Giardia FBPA inh)
COc1ccc(NC(=O)C2CCCO2)cc1 (configuration not stated)	CHX counter 16
Fc1cccc(NC(=S)NCc2ccccn2)c1	Shiga inhibitor 94, CHX counter 50
O=C(Nc1nn(Cc2ccc(Cl)cc2)cc1Br)c1ccc(COc2ccccc2Cl)o1	none
Cc1nc2ccc(S(=O)(=O)N(CC(=O)Nc3ccc(F)cc3F)Cc3ccccc3)cc2s1	none (no result: LmPK inhibitor, Shiga inhibitor, CHX counter, RE007 growth inh, Giardia FBPA inh)
Cc1ccc(OCC(=O)NCC2(N3CCOCC3)CCCCC2)cc1C	none (no result: LmPK inhibitor, Shiga inhibitor, CHX counter, RE007 growth inh, Giardia FBPA inh)
CCOc1ccc(C(=S)N2CCCC2)cc1	Shiga inhibitor 88, CHX counter 14
Cc1ccc(NC(=O)C2OCCc3ccccc32)cc1Cl (configuration not stated)	Shiga inhibitor 58, CHX counter 18
O=C(Nc1ccc2c(c1)CCCN2C(=O)c1cccs1)c1cccc(F)c1	Shiga inhibitor 47, CHX counter 22
CCOc1nc(-c2ccccc2)ccc1-c1noc(COC)n1	none
O=C(CN1C(=O)/C(=C/c2ccc(Cl)cc2)SC1=S)NC1C=CS(=O)(=O)C1 (configuration not stated)	none
Cc1cc(C2=NNC(=NC3CCCCC3)SC2)c(C)n1-c1c(C)n(C)n(-c2ccccc2)c1=O	none
CN(CC(=O)Nc1cccc(F)c1)C(=O)c1ccc(-c2ccc(Cl)cc2)o1	Shiga inhibitor 71.5, CHX counter 23.2 (no result: Giardia FBPA inh)
c1coc(CNc2nc(-c3ccncc3)cs2)c1	Shiga inhibitor 72, CHX counter 36
COc1ccccc1CNC(=O)CN1N=C(c2ccccc2)CCC1=O	none (no result: LmPK inhibitor, Shiga inhibitor, CHX counter, RE007 growth inh, Giardia FBPA inh)
O=C(Nc1ccc(Cl)cn1)c1ccc(COc2ccccc2Br)o1	Shiga inhibitor 162, CHX counter 61
O=c1c2c(nc3cc(-c4cccc(Cl)c4)[nH]n13)CCC2	Shiga inhibitor 52.3
C/C(=N\NC(=O)c1cc(C(C)(C)C)[nH]n1)C12CC3CC(CC(C3)C1)C2	CHX counter 23
CC(=O)N1CCN(C(=O)c2ccc3oc(CCCc4ccccc4)nc3c2)CC1	CHX counter 34.5
COc1cccc(CNC(=O)c2cc(COc3c(F)cccc3F)on2)c1	Shiga inhibitor 33, CHX counter 29
Cc1nc(NC(=O)CSc2nnnn2Cc2ccccc2)sc1C	Shiga inhibitor 75, CHX counter 28
COc1ccccc1CNC(=O)c1n[nH]c2ccccc12	Shiga inhibitor 46, CHX counter 29
O=C(Nc1ccccc1O)c1ccc(NC(=O)C2CC2)cc1	Shiga inhibitor 83, CHX counter 39
COc1ccc(CNC(=O)C(C)N2CCN(c3ccc(C(C)=O)cc3)CC2)cc1 (configuration not stated)	CHX counter 17.1
COC(=O)c1c(NC(=O)C2CCCCC2C(=O)O)sc2c1CCCCC2 (configuration not stated)	Shiga inhibitor 84, CHX counter 40
c1ccc(COc2ccc(OCCCCN3CCCC3)cc2)cc1	Shiga inhibitor 82, CHX counter 19
CCOC(=O)NN=C1CN(S(=O)(=O)c2ccc(C)cc2)C1	none
N#C[C@H]1C[C@H]2C[C@@H]2N1C(=O)[C@@H](N)C12CC3CC(CC(O)(C3)C1)C2	none (no result: LmPK inhibitor, Shiga inhibitor, CHX counter, RE007 growth inh, Giardia FBPA inh)
CN(C(=O)c1cccnc1)c1nnc(-c2cnccn2)s1	CHX counter 27
O=C(N/N=C/C1CC2CCC1C2)C1CC1 (configuration not stated)	none (no result: Giardia FBPA inh)
Cc1ccc(Cc2nc3ccccc3[nH]2)cc1	none
CC1CCC(=C(C#N)c2nc(-c3cc4ccccc4oc3=O)cs2)CC1 (configuration not stated)	Shiga inhibitor 30, CHX counter 23
NC(=O)c1ccccc1	none
Cc1ccc(C(=O)Nc2sc3c(c2C(=O)O)CCCC3)o1	Shiga inhibitor 68, CHX counter 52 (no result: Giardia FBPA inh)
COc1cccc(/C=C2\SC(=S)N(CC3CCCO3)C2=O)c1 (configuration not stated)	Shiga inhibitor 38, CHX counter 26
CC1CCN(C(=O)Cn2cc(SCC(=O)NCc3ccc(F)cc3)c3ccccc32)CC1	none (no result: LmPK inhibitor, Shiga inhibitor, CHX counter, RE007 growth inh, Giardia FBPA inh)
Nc1cc(=O)nc(SCC(=O)Nc2ccc(F)cc2)n1CCc1ccccc1	none (no result: LmPK inhibitor, Shiga inhibitor, CHX counter, RE007 growth inh, Giardia FBPA inh)
CC1=C(C(=O)Nc2cc(C(=O)NCCC(C)C)ccc2C)SCCO1	none
Oc1ccc2c(ccc3[nH]cnc32)c1	Shiga inhibitor 50.8, CHX counter 27.9 (no result: RE007 growth inh)
CC1(c2ccc([N+](=O)[O-])cc2)NC(=O)N(CC(=O)Nc2cccnc2Cl)C1=O (configuration not stated)	none (no result: LmPK inhibitor, Shiga inhibitor, CHX counter, Giardia FBPA inh)
Cc1ccc(NS(=O)(=O)c2ccc(C(=O)N3CCCCCC3)cc2)cc1	none (no result: LmPK inhibitor, Shiga inhibitor, CHX counter, Giardia FBPA inh)
COC(=O)c1ccccc1NC(=O)c1ccc(COc2cc(C)cc(C)c2)o1	none
COc1ccc(Br)cc1/C=C\C(=O)NCc1cccnc1	none
N/N=C(/Cc1nc2ccccc2[nH]1)c1ccc([N+](=O)[O-])cc1	Shiga inhibitor 141, CHX counter 44, RE007 growth inh 13µM
Cc1ccc(S(=O)(=O)C(CNC(=O)c2ccccc2F)c2cccs2)cc1 (configuration not stated)	none (no result: LmPK inhibitor, Shiga inhibitor, CHX counter, RE007 growth inh, Giardia FBPA inh)
O=C(O)/C=C/c1cnn(-c2ccccc2)c1	LmPK inhibitor inconclusive, CHX counter 21
COc1cccc(-c2cc(C(=O)N3CCCCC3C)no2)c1 (configuration not stated)	Shiga inhibitor 105, CHX counter 28
CCOC(=O)N1CCN(C(=O)c2ccc3c(c2)sc2nc(-c4ccccc4)cn23)CC1	Shiga inhibitor 43, CHX counter 53
CC(=O)OC[C@@H]1O[C@@H](O/N=C2/C[C@@H](O)[C@@H](O)[C@@H]3[C@H]4C(=O)N(c5ccc(F)cc5F)C(=O)[C@@H]4CC[C@H]23)[C@H](OC(C)=O)[C@H](OC(C)=O)[C@@H]1OC(C)=O	none (no result: LmPK inhibitor, Shiga inhibitor, CHX counter, RE007 growth inh, Tb PYK inh)
Cc1ccc(NC(=O)C2Cc3ccccc3N2C(=O)c2ccccc2)cc1Cl (configuration not stated)	none (no result: LmPK inhibitor, Shiga inhibitor, CHX counter, RE007 growth inh, Giardia FBPA inh)
C/C(=N\NC(=O)c1ccccc1F)c1ccc2c(c1)Nc1ccccc1S2	Shiga inhibitor 64.8, CHX counter 33.5
O=C(NCc1ccccn1)c1c(Cl)cccc1Cl	none
Cc1nc(-c2ccc(Cl)cc2)sc1C1(C)CC(c2cccc(Cl)c2)=NO1 (configuration not stated)	Shiga inhibitor 32, CHX counter 17
O=S(=O)(N/N=C1/CC(c2ccccc2)Oc2ccccc21)c1ccc(Br)cc1 (configuration not stated)	CHX counter 28.0
O=C(CSc1nc(-c2ccccc2Cl)ns1)NCc1ccco1	none
COc1cc(C(=O)NC2(C(F)(F)F)C(=O)NC(C)=C2C#N)cc(OC)c1OC (configuration not stated)	none (no result: LmPK inhibitor, Shiga inhibitor, CHX counter, RE007 growth inh, Giardia FBPA inh)
COc1cc(/C=C2/C(=N)N3C(=NC2=O)SN=C3S(C)(=O)=O)ccc1OS(=O)(=O)c1ccccc1	Shiga inhibitor 44.5 (no result: RE007 growth inh, Giardia FBPA inh, Tb PYK inh)
CCOC(=O)c1cnc(SCC(=O)OC)nc1N	CHX counter 34
